This passage reports growth results from PubChem BioAssay (NCI).

SMILES strings stand for the structures. The panel holds about 83,000 compounds, 20% with a hit somewhere; the sample as a whole holds those more often.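 Each cell line was grown in a 96-well plate and treated with one concentration of compound for 48 hours. Values below 10 were considered active.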 A number with no mark means an inactive call. The source made the active and inactive calls.

Some test systems named below: NCI-H23 lung; NCI-H226 lung; NCI-H322M lung; HOP-62 NSCLC; NCI-H460 lung; HOP-92 NSCLC; NCI-H522 lung; A549/ATCC NSCLC; 786-0 renal; COLO 205 colon; DU-145 prostate; K-562 leukemia; MALME-3M melanoma; MDA-MB-231 breast; RXF 393 renal; SF-268 CNS; SF-295 CNS; SF-539 CNS; UACC-257 melanoma; M14 melanoma.
Experiment in all cases: NCI-60 one-dose screen, 48 h (100 = growth as untreated, 0 = no growth, -100 = all killed)
Holding throughout (settings): 10 µM unless noted

`CCN1CCC[C@H]1c1cc(O)c2c(c1OC)C[C@H]1C[C@H]3[C@H](N)C(=O)C(C(N)=O)=C(O)[C@@]3(O)C(=O)C1=C2O`: the growth in the assay with NCI-H23 lung was -16.7% (active); with NCI-H226 lung it was 1.47% (active); in the assay with NCI-H322M lung, -2.43% (active); with HOP-62 NSCLC, -12% (active); with NCI-H460 lung, 2.84% (active); in the assay on HOP-92 NSCLC, -3.43% (active). In addition, the growth in the assay with NCI-H522 lung was -21.4% (active); in the assay on A549/ATCC NSCLC it was 6.12% (active); with 786-0 renal it was 3.89% (active); in the assay on COLO 205 colon, -18.7% (active); in the assay with DU-145 prostate, 1.87% (active); in the assay on K-562 leukemia it was 3.76% (active). For the same compound, the growth with MALME-3M melanoma is -16.5% (active); in the assay on MDA-MB-231 breast, -6.79% (active); in the assay with RXF 393 renal it was -40.4% (active); in the assay on SF-268 CNS it was 2.64% (active); in the assay with SF-295 CNS it was 0.93% (active); in the assay on SF-539 CNS it was -21% (active). For the same compound, the growth was -14.1% (active) in the assay with UACC-257 melanoma and -38.8% (active) with M14 melanoma.
`CCn1cc(C(=O)O)c(=O)c2cc(F)c(N3CCN(CC(=O)Nc4ccc(/C(C)=N/OC)cc4)CC3)cc21`: the growth is 90.6% in the assay with NCI-H23 lung; 97.9% in the assay on NCI-H226 lung; 80.2% with NCI-H322M lung; 88.8% with HOP-62 NSCLC; 104% in the assay with NCI-H460 lung; 84.8% in the assay with HOP-92 NSCLC. In addition, the growth is 84.8% with NCI-H522 lung; 95.8% with A549/ATCC NSCLC; 91.7% in the assay on 786-0 renal; 102% in the assay on COLO 205 colon; 104% with DU-145 prostate; 92.5% in the assay on K-562 leukemia. Besides, the growth with MALME-3M melanoma was 103%; with MDA-MB-231 breast, 85.9%; with RXF 393 renal, 100%; in the assay with SF-268 CNS, 94.1%; in the assay with SF-295 CNS, 92.3%; in the assay on SF-539 CNS it was 92.7%. The growth in the assay with UACC-257 melanoma is 91.3%; in the assay on M14 melanoma, 99.4%.
In the case of `CC(=O)c1c(OCC#N)ccc2c(C)cc(=O)oc12`, the growth is 109% in the assay with NCI-H23 lung; 112% in the assay on NCI-H226 lung; 113% in the assay with NCI-H322M lung; 94.7% in the assay on HOP-62 NSCLC; 103% in the assay on NCI-H460 lung; 108% with HOP-92 NSCLC. For the same compound, the growth in the assay with NCI-H522 lung was 77.3%; in the assay on A549/ATCC NSCLC it was 99.9%; in the assay with 786-0 renal it was 106%; with COLO 205 colon, 104%; in the assay on DU-145 prostate it was 114%; with K-562 leukemia, 69%. The growth is 116% in the assay with MALME-3M melanoma; 104% in the assay with MDA-MB-231 breast; 106% in the assay on RXF 393 renal; 110% with SF-268 CNS; 125% in the assay with SF-295 CNS; 105% with SF-539 CNS. The growth in the assay with UACC-257 melanoma is 133%; in the assay with M14 melanoma, 102%.
Turning to `C(=C\c1cn(-c2ccccc2)nc1-c1ccccc1)/c1nnc(-c2c[nH]c3ccccc23)o1`, the growth in the assay on NCI-H23 lung was 51%; in the assay on NCI-H226 lung it was 57.3%; in the assay on NCI-H322M lung, 80.3%; in the assay with HOP-62 NSCLC, 38.9%; in the assay with NCI-H460 lung, 14.1%; with HOP-92 NSCLC it was 60.2%. Further, the growth with NCI-H522 lung is 61.5%; in the assay on A549/ATCC NSCLC, 46.7%; with 786-0 renal, 40.6%; in the assay on COLO 205 colon, 31.8%; in the assay with DU-145 prostate, 27%; with K-562 leukemia, 61.5%. In addition, the growth in the assay on MALME-3M melanoma is 7.81% (active); with MDA-MB-231 breast, 9.62% (active); with RXF 393 renal, 53.5%; with SF-268 CNS, 40.9%; with SF-295 CNS, 29.8%; with SF-539 CNS, 59.2%. The growth is 107% in the assay on UACC-257 melanoma and 45.5% in the assay on M14 melanoma.
For the compound `Cn1c2c(c3ccc(-c4ccn[nH]4)cc3c1=O)C(=O)c1ccccc1-2`, the growth is 25.3% in the assay with NCI-H23 lung; 0.642% (active) in the assay on NCI-H226 lung; 87.3% with NCI-H322M lung; 17.2% with HOP-62 NSCLC; 1.75% (active) in the assay on NCI-H460 lung; 79.3% in the assay on HOP-92 NSCLC. Moreover, the growth is 48.8% in the assay with NCI-H522 lung; 8.44% (active) with A549/ATCC NSCLC; 12.3% in the assay with 786-0 renal; 53.8% in the assay on COLO 205 colon; 15.9% in the assay on DU-145 prostate; 17.7% in the assay on K-562 leukemia. Further, the growth in the assay on MALME-3M melanoma was 55.8%; with MDA-MB-231 breast, 86.9%; with RXF 393 renal, 91.5%; with SF-268 CNS, 40.8%; with SF-295 CNS it was 20.5%; with SF-539 CNS, 37.3%. Also, the growth in the assay with UACC-257 melanoma was 103%; in the assay with M14 melanoma it was 48.6%.
Regarding `C[C@]12CC[C@@H]3c4ccc(O)cc4CC[C@H]3[C@@H]1C[C@H](O)C2`, the growth was 100% with NCI-H23 lung; 104% with NCI-H226 lung; 89.5% in the assay with NCI-H322M lung; 72.8% with HOP-62 NSCLC; 74.3% in the assay on NCI-H460 lung; 86.1% in the assay on HOP-92 NSCLC. For the same compound, the growth is 54.6% with NCI-H522 lung; 49.5% in the assay on A549/ATCC NSCLC; 88.1% with 786-0 renal; 128% in the assay on COLO 205 colon; 93.9% in the assay with DU-145 prostate; 19.7% in the assay with K-562 leukemia. The growth is 80.5% in the assay on MALME-3M melanoma; 64.6% with MDA-MB-231 breast; 100% in the assay on RXF 393 renal; 78.4% in the assay on SF-268 CNS; 87.3% in the assay with SF-295 CNS; 73.5% in the assay with SF-539 CNS. The values for the growth in the assay on UACC-257 melanoma and in the assay on M14 melanoma were 78.5% and 52.7%, respectively.
Regarding `COc1cc(C2=NN(C=O)C(c3cccc(Nc4ccnc5cc(C(F)(F)F)ccc45)c3)C2)cc(OC)c1OC` (stereo not given), the growth in the assay with NCI-H23 lung is 59.9%; with NCI-H226 lung, 64.3%; in the assay on NCI-H322M lung it was 66.2%; in the assay on HOP-62 NSCLC, 70.1%; in the assay on NCI-H460 lung, 44%; in the assay with HOP-92 NSCLC, 29.1%. The growth was 53.1% with NCI-H522 lung; 49% with A549/ATCC NSCLC; 63.3% with 786-0 renal; 56.8% in the assay on COLO 205 colon; 40% in the assay on DU-145 prostate; 37.8% in the assay with K-562 leukemia. The growth was 86.3% in the assay on MALME-3M melanoma; 58.1% in the assay on MDA-MB-231 breast; 72.4% in the assay on RXF 393 renal; 46.6% in the assay on SF-268 CNS; 65.2% in the assay on SF-295 CNS; 77% with SF-539 CNS. For the same compound, the growth in the assay on UACC-257 melanoma was 81.2%; in the assay with M14 melanoma it was 15.4%.
